Measured values as given in the supplement of paper PMC4894684.
Several values for one entry are separate records, joined by “and”; a condition that tells them apart may be missing. Identical values can stand only once. Counter-ions that a name gives are not always drawn. ± gives the standard deviation of the averaged measurements.

system: Toxoplasma gondii RH (in HFF); assay: parasite growth relative to the screen mean (all compounds = 100%); higher = less inhibition of parasite growth; conditions: 5 µM; 72 h; oxygen 21 %
Outline: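 Values give growth relative to the screen mean. The screen mean (all compounds) is set at 100%, and two screens were averaged. Compounds at 5 µM final were placed on confluent human foreskin fibroblasts, which were infected within 2 h with RH β-Gal–GFP Toxoplasma (MOI 1:5) and kept 72 h at 21% O2 before a CPRG β-Gal readout against in-plate standard curves.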

Compound	parasite growth
O=c1c(-c2ccc(O)cc2)coc2cc(O)ccc12 [Daidzein]	77.8 ± 43%
O=C1CC2(CCCC2)CC(=O)N1CCCCNCC1COc2ccccc2O1 (centres undefined)	156 ± 5.8%
N[C@@H](Cn1ccc(=O)n(Cc2ccccc2C(=O)O)c1=O)C(=O)O	108% and 93.5%
COc1ccc(CN2C(=O)C(=O)c3cc(OC(F)(F)F)ccc32)cc1	68.6 ± 14%
CC(C)(C)c1ccc(S(=O)(=O)/C=C/C#N)cc1	127 ± 30%
CN(Cc1ccccc1)C(=O)[C@H](Cc1ccc2ccccc2c1)NC(=O)[C@@H]1C[C@@H](O)CN1C(=O)c1cn(C)c2ccccc12	138 ± 4.8%
N=C(N)NC(=O)Cc1c(Cl)cccc1Cl [Guanfacine hydrochloride]	162 ± 45%
COc1[nH]c2ccc(F)cc2c1C(=O)OCC1CCN(CCNS(C)(=O)=O)CC1.NS(=O)(=O)O	80.2 ± 32%
C[C@H](NC(=O)c1sccc1OCc1ccc(Cl)cc1)c1ccccc1	38.7 ± 22%
CCN(CC)CC1CCCCN1CC(=O)N1c2ccccc2C(=O)Nc2cccnc21 (centres undefined)	146 ± 36%
CN(C)C(=O)C(CCN1CCC(O)(c2ccc(Cl)cc2)CC1)(c1ccccc1)c1ccccc1 [Loperamide hydrochloride]	20.6 ± 19%
COc1ccc2[nH]c([S+]([O-])Cc3ncc(C)c(OC)c3C)nc2c1 (centres undefined) [Omeprazole]	178 ± 7.3%
CCCCC1CCC(c2nc(-c3ccncc3)no2)CC1 (centres undefined)	81.9 ± 14%
COC(=O)C1=C(C)NC(C)=C(C(=O)OCCSc2ccccc2)C1C (centres undefined)	146 ± 12%
CN(C(=O)c1c(O)c2ccccc2n(C)c1=O)c1ccccc1 [Linomide]	135 ± 4.5%
c1ccc(CN2CCC3(CCc4ccccc43)CC2)cc1 [L-693,403 maleate]	135 ± 10%
CC1(CN2CCC(n3c(=O)[nH]c4ccccc43)CC2)OCc2ccccc2-n2cccc21 (centres undefined)	113 ± 47%
CC(C)c1ccccc1S(=O)(=O)c1cc(N)c2ncccc2c1[N+](=O)[O-]	88.4 ± 2.1%
COC1(C2=NCCN2)COc2ccccc2O1 (centres undefined)	136 ± 3.9%
NCCNC(=O)c1ccc(Cl)cn1 [Lazabemide hydrochloride]	109 ± 28%

Compound	parasite growth
O=C(NCCN1CCCCC1)c1ccc(I)cc1 [N-[2-(Piperidinylamino)ethyl]-4-iodobenzamide]	118 ± 12%
CCC(NC(C)C)C(O)c1ccc(O)c2[nH]c(=O)ccc12 (centres undefined) [Procaterol hydrochloride]	132 ± 21%
CN(C)C(=O)C(=O)c1cn(C)c2cc(Cl)c(C(=O)N3CCC(Cc4ccc(F)cc4)CC3)cc12	140 ± 28%
CN(C)[C@@H]1CCc2[nH]c3ccc(NC(=O)c4ccc(F)cc4)cc3c2C1	124 ± 19%
O=C(O)C=C1CCCc2ccccc2C1O (centres undefined)	112 ± 16%
O=[N+]([O-])c1cccc2cn[nH]c12 [7-Nitroindazole]	124.7 ± 0.72%
CCS(=O)(=O)N(C)[C@H]1c2cc(C#N)ccc2OC(C)(C)[C@@H]1O (racemic) [Chromanol 293B]	142 ± 10%
CN1CC(=O)N=C1NC(=O)Nc1cccc(Cl)c1 [Fenobam]	134 ± 5.3%
Cc1ccc(O)c(N=Nc2ccccc2)n1	92.5 ± 68%
CN1CCC[C@@H]1Cc1c[nH]c2ccc(CCS(=O)(=O)c3ccccc3)cc12 [Eletriptan hydrobromide]	126 ± 18%
Cc1scc2c1N(C(=O)CN1CCN(C)CC1)c1ccccc1NC2=O [Telenzepine dihydrochloride]	133 ± 26%
CCCCC[C@H](O)/C=C/[C@H]1[C@H](O)CC(=O)[C@@H]1C/C=C\CCCC(=O)O [Prostaglandin E2]	122 ± 1.1%
COC(=O)C[C@](O)(CCCC(C)(C)O)C(=O)O[C@@H]1C(OC)=C[C@]23CCCN2CCc2cc4c(cc2[C@H]13)OCO4 [Homoharringtonine]	< 0%
N#Cc1cc2nc(O)c(O)nc2cc1[N+](=O)[O-] [CNQX disodium salt]	133 ± 37%
COc1cccc(-c2cc(=O)c3ccccc3o2)c1N	93.9 ± 37%
N[C@H](C(=O)O)c1ccc(C(=O)O)c(O)c1 [(S)-4-Carboxy-3-hydroxyphenylglycine]	143 ± 25%
CN[C@H]1CC[C@@H](c2ccc(Cl)c(Cl)c2)c2ccccc21 [Sertraline hydrochloride]	29.3 ± 4.4%
CCCCCCCCCCC[C@@H](C[C@@H]1OC(=O)[C@H]1CCCCCC)OC(=O)[C@H](CC(C)C)NC=O [Orlistat]	< 0%
COc1cccc(OC)c1OCCNCC1COc2ccccc2O1 (centres undefined) [WB 4101 hydrochloride]	93.3 ± 33%
